This is part of a sample that, as a whole, favours compounds with a hit. Of some 83,000 tested, about 20% had one in any assay.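 The test compound was applied at a single concentration to cells in 96-well plates for 48 hours, and percent growth was recorded.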 The source made the active and inactive calls. The calls were made as follows: active = growth percent below 10; inactive = the rest.

The subject of this assay is MDA-MB-468 breast. The assay can be described thus: NCI-60 one-dose screen, 48 h (100 = growth as untreated, 0 = no growth, -100 = all killed). Conditions: 10 µM unless noted.
Take `CCCCCCC(=O)Nc1ncc(Cc2ccc(C)cc2)s1`: the growth is 28.4% (inactive). For `O=C(Nc1ccc(F)cc1F)c1cc(F)ccc1O` the value was -0.731% (active); for `O=C1CCCCN1c1ccc(C2=NCCCN2)cc1`, 82.2% (inactive). Turning to `O=C(NCCCNC(=O)OCc1ccc2cccc(O)c2n1)OCc1ccc2cccc(O)c2n1`, the growth is 11.3% (inactive). Consider `CCCCOc1ccc(S(=O)(=O)N2CCN(c3nccc(N4CCOCC4)n3)CC2)cc1`, for which the growth was 6.94% (active).

Consider `CCOC(=O)Nc1ccc(-c2nc(-c3cccc(OCCN4CCOCC4)c3)c(-c3ccnc(Br)c3)[nH]2)cc1`, for which the growth is 33.9% (inactive). On to `CCCN1[C@@H]2CC[C@H]1/C(=C\c1ccc(OC)c(OC)c1)C(=O)/C2=C/c1ccc(OC)c(OC)c1`, for which the growth is 17.7% (inactive). `Nc1ccc(-c2ccncc2)cc1NC(=O)N1CCCC1`: the growth was 94.2% (inactive). On to `COc1ccc(NC2=C(Br)C(=O)C(C)=C(C)C2=O)cc1OC`, for which the growth is -66.6% (active). Under `Nc1nc(N)c2cc(Sc3ccc4ccccc4c3)ccc2n1` stands 10.2% (inactive); under `COc1ccc(-n2c(SCc3n[nH]c(=S)o3)nc3ccc(Cl)cc3c2=O)cc1`, 82.6% (inactive). For `Cc1c(CC(=O)Nc2ccccc2)nnn1-c1ccccc1` the value was 117% (inactive); for `Cn1ccc(=Nc2ccc(NC(=O)c3ccc(N=c4ccn(C)c5ccc([N+](=O)[O-])cc45)cc3)cc2)cc1`, -2.24% (active); for `N[C@@H]1CCC[C@H]1NCCCCN1C(=O)c2cccc3cccc(c23)C1=O`, 53.9% (inactive). With `COCCOc1cc2ncnc(N3CCN(c4cc(S(C)(=O)=O)c(C)cc4Cl)CC3)c2cc1OCCOC`, the growth is 90.2% (inactive).

With `Oc1[nH]c2ccccc2c1/C=c1/cc2c(c(-c3ccc(C(F)(F)F)cc3)n1)=Nc1ccccc1-2`, the growth is 21.6% (inactive). For `COc1ccc(CCN2COc3c([C@@H](C)CCC=C(C)C)ccc(C)c3C2)cc1OC`, the growth was 26.8% (inactive). With `CN1CCN(c2ccc3nc(-c4[nH]ncc4Nc4ncnc5[nH]ccc45)[nH]c3c2)CC1`, the growth is -55.6% (active).

On to `CCOc1nc(-c2ccccc2)cc2c(O)c(C(=O)N/N=C/c3ccc(OC)cc3)[nH]c(=O)c12`, for which the growth was 61.9% (inactive).

In the case of `COc1cc(Cl)cc(-c2nn(-c3cccc(NC(=O)Nc4ccc(Cl)c(C(F)(F)F)c4)c3)cc2-c2ccncc2)c1`, the growth was -14.4% (active). As for `C#C[C@]1(O)CC[C@H]2[C@@H]3CC=C4c5sc(-c6cccc(O)c6)nc5CC[C@]4(C)[C@H]3CC[C@@]21C`, the growth was 1.79% (active). For `N#Cc1cccc(/C=C(/C(=O)c2ccccc2)c2ccccc2)c1` the value was 48.9% (inactive); for `COc1ccc([C@H]2C(=O)N(c3cc(OC)c(OC)c(OC)c3)[C@@H]2c2ccc(OC)c(O)c2)cc1`, -2.22% (active). For the molecule `COc1cc(/C=C2\CCCC3=C2NC(C)=NC3c2cc(OC)c(OC)c(OC)c2)cc(OC)c1OC` (stereo not given), the growth is -4.61% (active). As to `CCCCCCCCCCCC(=O)OCCNC(=O)C[n+]1ccccc1`, the growth was 101% (inactive).

With `OCC1OC(n2cnc3c(N/N=C\c4ccccn4)ncnc32)C(O)C1O` (stereo not given), the growth is -24% (active). `Oc1ccc(C(c2ccc(O)cc2)c2ccc(Cl)cn2)cc1`: the growth is -30.9% (active).

As to `C/C(=N\NC(=O)CSc1nc2ccccc2c(=O)n1Cc1ccc(S(N)(=O)=O)cc1)c1ccc(F)cc1`, the growth is 114% (inactive).

Consider `O=C1/C=C/[C@@H](O)[C@@H]2C[C@@H](O)C[C@H]2/C=C/CCC[C@H](CCc2cccc3ccccc23)O1`, for which the growth was -32.4% (active). Regarding `CCCCC1COc2cccc3c(SCC(=O)N(C)c4cccc(Cl)c4)cc[n+]1c23` (stereo not given), the growth was 104% (inactive). For `Cn1cc(-c2ccc3c(Nc4cccc(NC(=O)Nc5cccc(F)c5)c4)ncnc3c2)cn1` the value was 3.69% (active); for `COc1cc(-c2nc3ccccc3o2)cc(CN2CCN(c3ccccc3)CC2)c1O`, 76.3% (inactive). Turning to `CCN(CC)CCCC(C)Nc1c(C)cnc2cc(Cl)c(C)cc12` (stereo not given), the growth is 99.7% (inactive). Take `NC(=N\N=C/c1ccc(O)cc1)/C(N)=N\N=C/c1ccc(O)cc1`: the growth is 103% (inactive). For `CCCCCCn1c(-c2ccc(C(=O)O/N=C(\N)c3ccc4ccccc4c3)cc2)nc(-c2ccccc2)c1-c1ccccc1`, the growth was 78.8% (inactive). With `CCN(CC)CCNc1ccc(Cl)cc1Cl`, the growth is 108% (inactive). Consider `Nc1nc(N)c2c(n1)NC(c1ccc(Cl)cc1)C1CCc3ccccc3C1=N2` (stereo not given), for which the growth was 18.6% (inactive).

Turning to `CCN1C(=O)N(CC)C2Nn3c(s/c(=C\c4ccc(Cl)cc4Cl)c3=O)=NC21` (stereo not given), the growth is 32.1% (inactive). `ON1CCCC1`: the growth is 108% (inactive). Consider `CC[C@@H](C(=O)[C@@H](C)[C@@H](O)[C@H](C)[C@@H]1O[C@@H]([C@@H](CC)C(=O)NCCc2ccc(F)cc2)CC[C@@H]1C)C1O[C@]2(C=CC(=O)[C@]3(CC[C@@](C)([C@H]4CC[C@](O)(CC)[C@H](C)O4)O3)O2)[C@H](C)C[C@@H]1C` (stereo not given in full), for which the growth was 13.5% (inactive).

Values taken from PubChem BioAssay (NCI).
